We go through 53 compounds from ChEMBL document CHEMBL4513216, “Probing the Open Global Health Chemical Diversity Library for Multistage-Active Starting Points for Next-Generation Antimalarials” (ACS Infect Dis, 2020).

Structures are written as SMILES. The whole screen tested about 68,000 compounds, of which about 2,700 (4%) showed an effect of 50% or more. This is one part of a sample in which strong results are shown more often than they occur.

This assay has as its system Plasmodium berghei. Briefly: Screen against P. berghei liver stage (PbLuc), transformed with Luciferase, at 2uM. The format is functional, HepG2. Particulars: tested at 2 uM.
As to `Cc1nnc(N2CCCC3(CN(Cc4cnn(C)c4)CCO3)C2)o1` (stereo not drawn), the INHIBITION is given as 16.39%.
Consider `Cc1cnn(CC(C)NCC(=O)Nc2ccc(Cl)cn2)c1` (stereo not drawn), for which the INHIBITION was 42.11%.
With `CCc1ccccc1CN1CC[C@@H](NC(=O)c2cccnc2)[C@H](O)C1`, the INHIBITION is -44.59%.
`FC(F)(F)c1ccc2nc([C@H]3CCN(C4CCC4)C3)[nH]c2c1`: the INHIBITION is recorded as 2.22%.
The result for `Cc1nc(N2CCOCC2)nc2c1CCN(C(=O)NC1CCCC1)CC2` reads 51.57%; that for `CCS(=O)(=O)N1CCCCC1c1nc(C(C)C)no1` (stereo not drawn), -28.84%; that for `Cc1ccccc1-c1noc(CNc2ccc(F)cc2OCCO)n1`, 20.77%.
As for `CN(C)CC(=O)N1Cc2nc(C(=O)NCc3ccccc3)oc2C1`, the INHIBITION is 16.4%.
In the case of `CN1CCC(Oc2ccc(NC(=O)c3ccccc3Br)cc2)CC1`, the INHIBITION was 16.64%.
Regarding `CCC(O)C1CCN(C(=O)Nc2nc(-c3ccccc3)ns2)CC1` (stereo not drawn), the INHIBITION is given as 57.92%.
As for `Cc1nccn1CCC1CCCCN1Cc1cnc(N(C)C)nc1` (stereo not drawn), the INHIBITION is -4.51%.
As for `CN(C)C(=O)C1(CCCc2ccncc2)CCCN1` (stereo not drawn), the INHIBITION turned out to be 54.82%.
Take `COc1ccc2[nH]cc(C(=O)CNc3nc(C)cs3)c2c1`: the INHIBITION is 20.71%.
In the case of `CN(C)c1ccc(CN2C[C@@H]3CC[C@H]2CN(C2CCOCC2)C3)cn1`, the INHIBITION is recorded as 25.52%.
Take `CSCCc1ccc(NC(=O)NC(C)Cn2cncn2)cc1` (stereo not drawn): the INHIBITION is given as 60.34%.
`CNS(=O)(=O)CCCN1CCCN(Cc2ccccc2)CC1C` (stereo not drawn): the INHIBITION worked out at 32.03%.
Regarding `COCCN1CCN(C(=O)C(c2cccc(F)c2)N(C)C)CC1` (stereo not drawn), the INHIBITION came to 48.21%.
For `CNC(=O)c1cc2c(nc1NCC(C)C)CCN(CC1CC1)CC2`, the INHIBITION turned out to be 57.85%.
Regarding `O=C(Nc1ccccc1)N1C[C@@H]2C[C@H](C(=O)N3CCOCC3)[C@H](C1)O2`, the INHIBITION was 24.15%.
Take `CCc1cccc(OCC(=O)NC(C)c2nnc3n2CCC3)c1` (stereo not drawn): the INHIBITION is reported as 0.31%.
For the compound `CN1CCN(Cc2cn3c(n2)CN(CC2CC2)CC3)CC1`, the INHIBITION is 70.17%.
The result for `c1cc(-c2cncc(C3CCNCC3)n2)n[nH]1` reads 29.25%.
In the case of `COc1c(CNC(C)C(=O)NC2CCCC2)c(C(C)C)nn1C` (stereo not drawn), the INHIBITION is on record as 3.59%.
`CNc1ccnc(N2C[C@H]3CC[C@@H](C2)N(CCOC)C3=O)n1`: the INHIBITION is recorded as 40.51%.
The result for `CCN(C)S(=O)(=O)N(CC)Cc1cccc(-c2ccncc2)c1` reads 21.24%; that for `CCC(C)N1CCC2(CC1)CN(c1cncnc1)C(=O)CO2` (stereo not drawn), 51.55%.
For the compound `CCN1CCNC(=O)C12CCN(S(=O)(=O)c1ccccc1)CC2`, the INHIBITION is recorded as -2%.
The result for `CN(Cc1ccc(F)cc1)CC1(O)CCN(C(=O)c2cccn2C)C1` (stereo not drawn) reads -12.09%; that for `c1cnc(N2CCC3(CC2)CC(NCC2CC2)c2ccccc23)nc1` (stereo not drawn), 33.11%; that for `COc1ccc(Cl)cc1CN(C)CC(=O)Nc1ccnn1C(C)C1CC1` (stereo not drawn), -13.72%.
The result for `O=c1c2cccc(F)c2ncn1CCN1CCNCC1` reads 65.76%; that for `CN(C)C(=O)c1cnc2n1CCN(Cc1ccccc1)C2`, -26.24%.
For the compound `COc1ccc(F)cc1CN(CC(N)=O)C(C)C`, the INHIBITION is recorded as -21.69%.
With `Cn1cc(C(=O)CC2CCCN2C(=O)c2cncc3ccccc23)cn1` (stereo not drawn), the INHIBITION is reported as 11.1%.
With `CN(C)S(=O)(=O)c1csc(C(=O)N2CCC(C(N)=O)CC2)c1`, the INHIBITION was -0.24%.
Consider `CNC(=O)c1cc2c(nc1NCC1CC1)CCN(CC1CC1)CC2`, for which the INHIBITION was 11.18%.
For `Cc1ccc(OCCN(C)Cc2nc3c(cnn3C)c(=O)[nH]2)cc1`, the INHIBITION is 78.42%.
`CCOc1ccc(Br)cc1-c1cc(N)[nH]n1`: the INHIBITION is on record as 9.66%.
The result for `Cc1ccc2nc(C)c(C)c(C(=O)NCCCn3ccnn3)c2c1` reads 56.21%; that for `CC(=O)N1CCCN(C(C(=O)O)c2cccc(C)c2C)CC1` (stereo not drawn), -17.37%; that for `Cc1cc(=O)c2cc(F)ccc2n1CC(=O)O`, -30.92%.
Take `CC(NC(=O)Nc1ccc(F)c(F)c1)c1nc[nH]n1` (stereo not drawn): the INHIBITION is -5.51%.
The result for `CN1CC2(CCN(C(=O)c3[nH]cnc3-c3ccccc3)C2)OC1=O` (stereo not drawn) reads 14.96%; that for `COC(=O)c1cccc2nc([C@H]3CCN(Cc4ccccc4C)C3)oc12`, 33.14%.
Regarding `Cc1nc(CN(C)C2CCN(Cc3nnc(C4CC4)o3)C2)no1` (stereo not drawn), the INHIBITION came to 49.01%.
In the case of `CC(C)(C)n1nc(C2CC2)cc1C(=O)NC1CCN(CC(N)=O)CC1`, the INHIBITION was found to be 40.97%.
`Cc1cccc(Nc2ccc(C3CCCCN3)cn2)n1` (stereo not drawn): the INHIBITION is 30.53%.
With `Cc1nc(CN2CCC3(CC2)CCN(C(=O)c2cscn2)C3)cs1`, the INHIBITION stood at 36.75%.
On to `N#Cc1cccc(CN2CC3(CCCCN3c3cccnc3)CC2=O)c1` (stereo not drawn), for which the INHIBITION is on record as 12.57%.
The result for `Cc1nsc(NC2CCOC3(CCCCC3)C2)n1` (stereo not drawn) reads 62%; that for `Cc1cccc(COC[C@H]2CC[C@H]3[C@H](CCN3Cc3ccco3)O2)n1`, -22.82%.
Take `CCNC(=O)[C@@H]1C[C@@H](NC(=O)CSC)CN1Cc1ccncc1`: the INHIBITION is recorded as 16.05%.
The result for `COc1ccc2cnn(CC(=O)NC3CCCC3)c(=O)c2c1OC` reads 45.14%.
